PfM18AAP inh: PfM18AAP enzyme inhibition; recombinant PfM18AAP, H-Glu-NHMec fluorogenic cleavage; inhibition, % at 7.35 µM; 290,000 compounds, 1.2% hits;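 active = inhibition above the campaign mean inhibition over all tested compounds plus 3 SD, cut at about 28% in these data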
PAFAH1B3 FP inh: blocks human PAF acetylhydrolase 1B catalytic subunit 3; recombinant PAFAH1B3, FP-rhodamine probe, fluorescence polarization; 340,000 compounds, 0.28% hits; inhibition, % at 3.39 µM; AID 492972;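 active = inhibition above the screen-wide average of all tested compounds plus 3 SD, cut at about 25% in these data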
Target sequence (Q15102 whole entry, looked up): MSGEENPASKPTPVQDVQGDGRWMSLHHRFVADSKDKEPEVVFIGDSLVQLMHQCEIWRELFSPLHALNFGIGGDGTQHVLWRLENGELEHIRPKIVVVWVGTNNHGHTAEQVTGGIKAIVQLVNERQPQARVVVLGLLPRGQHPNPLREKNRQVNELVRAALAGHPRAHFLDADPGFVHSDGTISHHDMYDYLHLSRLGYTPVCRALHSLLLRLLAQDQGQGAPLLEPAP
PAFAH1B2 FP inh: blocks human PAF acetylhydrolase 1b catalytic subunit 2. inhibition, % at 3.39 µM. recombinant PAFAH1B2, FP-rhodamine activity probe, fluorescence polarization. AID 492953. P68402. 340,000 compounds, 1.2% hits;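 active = inhibition above the mean of all tested compounds plus 3 SD, cut at about 24% in these data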
Target sequence (P68402 whole entry, looked up): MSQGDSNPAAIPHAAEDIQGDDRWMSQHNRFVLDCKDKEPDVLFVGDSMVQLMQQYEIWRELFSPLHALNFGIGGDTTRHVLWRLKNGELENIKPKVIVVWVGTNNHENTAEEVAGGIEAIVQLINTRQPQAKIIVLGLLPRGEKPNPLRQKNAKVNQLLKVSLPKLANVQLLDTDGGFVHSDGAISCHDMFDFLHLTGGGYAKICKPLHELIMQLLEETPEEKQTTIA
PAFAH2 FP inh: PAFAH2 (human) inhibition; recombinant PAFAH2, FP-rhodamine activity probe, fluorescence polarization; inhibition, % at 3.39 µM; 340,000 compounds, 0.99% hits; AID 492956;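 active = inhibition above the mean over all tested compounds plus 3 SD, cut at about 30% in these data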;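 also: inhibitors block probe labeling of enzyme so polarization drops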
DSG3 Ab inh: inhibitors of pemphigus antibody binding to human desmoglein-3; P32926; DSG3-coupled beads, scFv-anti-DSG3-GFP binding, flow cytometry; active compounds read low; binding (percent of control), % at 10 µM; 310,000 compounds, 0.48% hits;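 active = binding more than 3 SD below its plate's average and above zero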;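 also: hits lower antibody fragment binding to DSG3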
pPAFAH FP inh: pPAFAH (human) enzyme inhibition. Q13093. recombinant pPAFAH, FP-rhodamine probe fluorescence polarization. inhibition, % at 3.39 µM. 330,000 compounds, 1.5% hits;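 active = inhibition above the mean inhibition across the screen plus 3 SD, cut at about 25% in these data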;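 also: inhibitors block binding of the rhodamine activity-based probe so polarization drops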
Hits are given with their value; - = inactive; ? = inconclusive; . = no result shown. Rows were chosen to be rich in hits. Some 3.8% of all compounds tested hit in one or more screens of this group.

SMILES	PfM18AAP inh	PAFAH1B3 FP inh	PAFAH1B2 FP inh	PAFAH2 FP inh	DSG3 Ab inh	pPAFAH FP inh
CCN(C1CCCCC1)S(=O)(=O)c1ccc(S(=O)(=O)NCc2ccncc2)cc1	-	-	-	-	-	-
CCCCn1c(NS(=O)(=O)c2ccc(C)cc2)c(S(=O)(=O)c2ccccc2)c2nc3ccccc3nc21	-	72	34	49	-	-
O=C(CN1CCN(Cc2ccccc2)CC1)Nc1cccc(Cl)c1Cl	.	.	.	.	-	.
O=C(COC(=O)/C=C/c1cccc(Cl)c1)Nc1c(F)cccc1F	.	-	-	-	-5.5	-
O=C(COC(=O)Cn1nnc2ccccc21)NC1CCCC1	-	-	-	-	-	-
O=c1c2ccccc2on1-c1ccccc1	.	.	.	.	-	.
Cc1ccc(S(=O)(=O)N2CCCCC2)cc1C(=O)OCC(=O)N1c2ccccc2NC(=O)C1(C)C	.	-	34	-	-	-
Cc1cccc(NC(=S)Nc2cccc(C)n2)n1	-	-	-	-	-	-
O=c1nccc(N/N=C/c2ccccc2O)[nH]1	28.8	-	-	-	-	.
COc1ccc(C(=O)NCC(=O)OCC(=O)Nc2cc(OC)ccc2OC)cc1	-	-	-	-	.	-
COc1ccc2c(C)cc(SCC(=O)Nc3nsc(-c4ccc(C)cc4)n3)nc2c1	-	-	-	-	-	-
CCSc1nc(C)c(C)c(=O)[nH]1	-	-	-	-	-	.
O=C1OC(Sc2ccccc2)(c2ccccc2)c2ccccc21 (stereo unspecified)	.	-	-	-	-	.
C[C@@H]1CN([C@H](C)CO)C(=O)CCCn2nncc2CO[C@@H]1CN(C)S(=O)(=O)c1ccc(-n2cccn2)cc1	.	.	.	.	-	.
CCn1c(SCC(=O)n2c(C)c(C)c3ccccc32)nnc1-c1ccco1	-	-	-	-	79	-
O=S(=O)(c1ccc(S(=O)(=O)N2CCCC2)cc1)N1CCCCC1	-	.	.	.	.	-
CCCCNC(=O)Oc1ccc(C(=O)N2c3ccccc3NC(=O)C2C)cc1 (stereo unspecified)	-	-	34	-	?	-
C=CC[C@H](CC(=O)N(CCO)Cc1ccccc1)C(=O)N[C@@H](C)COC(=O)[C@@H](CC=C)Cc1ccc(F)cc1	.	-	26	-	-	-
CC1CCCCC12NC(=O)N(CC(=O)N1CCc3ccccc3C1)C2=O (stereo unspecified)	.	-	-	-	-	.
O=C(/C=C/c1ccccc1)c1c[nH]c2ccccc12	-	-	-	-	64	-
CCC(CO)Nc1nc2ccc(Cl)cc2c2ccccc12 (stereo unspecified)	-	-	-	-	-	27.3
COc1ccccc1OCC(=O)Nc1cc2c(cc1C(=O)O)OCCCO2	-	-	-	-	.	-
CCCn1c(NC(=O)c2ccc(Br)cc2)nc2ccccc21	-	-	-	-	85	-
O=C(NCC1CCCC(CNC(=O)Nc2ccc(Cl)cn2)C1)Nc1ccc(Cl)cn1 (stereo unspecified)	-	-	26	-	.	-
CC(C)(O)C(=O)NNC(=S)NCc1ccco1	42	-	-	-	-	-
SMILES	PfM18AAP inh	PAFAH1B3 FP inh	PAFAH1B2 FP inh	PAFAH2 FP inh	DSG3 Ab inh	pPAFAH FP inh
O=C(O)CN1C(=O)/C(=C2\C(=O)N(Cc3ccccc3Cl)c3ccccc32)SC1=S	-	-	26	-	-	-
O=C(O)c1cccc(S(=O)(=O)Nc2ccc3oc(=O)sc3c2)c1	42	-	27	-	-	-
COc1ccc(NS(=O)(=O)c2ccc(N3CC(O)=C(c4ccccc4)C3=N)cc2)cc1	-	-	-	-	-	-
Cc1cccc(C)c1NC(=O)COC(=O)Cc1ccsc1	-	-	-	-	-	-
COc1ccc(-c2sc3ccc(N4CCOCC4)cc3c2C#Cc2ccsc2)cc1	.	-	-	-	-	28
COc1ccc([C@H]2N[C@]3(CCCN(Cc4ccc(Br)cc4)C3=O)[C@H]3C(=O)N(C)C(=O)[C@@H]23)cc1	.	.	.	.	-	.
O=C(Cc1ccc2ccccc2c1)Nc1ccccc1Br	-	-	-	-	87	-
Cc1ccc(S(=O)(=O)Nc2ccccc2C(=O)Nc2nc(-c3ccc(F)cc3)cs2)cc1	-	-	-	-	-	25
CCn1c(SCC(=O)N2c3ccccc3CC2C)nnc1-c1ccco1 (stereo unspecified)	-	-	-	-	.	-
O=C1NC(=O)/C(=C/c2ccco2)N1	.	-	-	-	-	-
N#Cc1c(SC(C(=O)O)c2ccccc2)nc2c(c1-c1cccs1)CCCC2 (stereo unspecified)	-	-	27	-	-	-
COc1ccc(-c2[nH]ncc2CN2CCCC(C(=O)c3ccc(OC)cc3OC)C2)cc1 (stereo unspecified)	-	-	-	-	-	-
Cc1nc(N2N=C(c3ccc(Cl)cc3)CC2c2ccco2)sc1C(=O)N(C)C (stereo unspecified)	-	-	-	-	-	-
CC1(C)CC(NS(=O)(=O)c2ccc3ccccc3c2)CC(C)(C)N1	-	-	-	-	33	-
Cc1ccc(C(=O)N(CC(=O)NC2CCCC2)c2ccccc2C)s1	-	-	-	-	-	-
O=C(COC(=O)c1ccc(S(=O)(=O)N2CCCCCC2)cc1)NCc1ccc(F)cc1	.	-	-	-	-	.
CC(=O)Nc1ccc(S(=O)(=O)c2ccc(C)cc2)cc1	-	-	25	-	-	-
Cc1ccc(NC(=S)NC(=O)/C=C/c2ccco2)c(O)c1	-	-	-	-	-	30
NS(=O)(=O)c1ccc(NC(=O)COC(=O)c2ccc3c(c2)OCCO3)cc1	-	-	-	-	-	-
CC1(C)CC2=C(CO1)C(=S)NC(c1ccccc1)N2CC1CCCO1 (stereo unspecified)	-	-	-	-	-	-
COc1ccc(O)c(/C=N/n2c(-c3ccco3)csc2=Nc2cccnc2)c1	-	-	-	-	1.2	-
O=C1CSC(=S)N1/N=C/c1ccc(C(F)(F)F)cc1	31	-	-	-	-	-
Cc1cccc(C)c1NC(=O)CN1C(=O)COc2ccccc21	-	-	-	-	-	-
COc1ccccc1C(=O)NNc1ncc(C)s1	31	-	-	-	-	-
CC(=O)c1ccc(NS(=O)(=O)c2ccc(CC(C)C)cc2)cc1	-	-	28	-	-	-
Fc1ccccc1NC(=S)N1CCN(Cc2ccccc2)CC1	-	-	-	-	-	32
Cc1sc(N)c(C(=O)c2ccccc2)c1C	32	.	.	.	-	-
O=C(O)c1cc(-c2ccccc2Cl)n(-c2ccccc2)n1	-	-	29	-	-	-
Cc1ccc(O)c(CNc2cccc3cccnc23)c1	-	-	-	-	-	-
Cc1nnc(SCCc2ccccc2)[nH]c1=O	-	-	-	-	-	-

Compound activity as filed in PubChem.
